# Test results reported in the supplement of paper PMC8728848.
# The full list was thinned out, with the strongest signals kept by preference.
# B1: GS13846A-bth-444-19-444 (Bacteroides thetaiotaomicron) (protein)
# chain: SCENEFDVSDKADSLISVTVNTLNNQAAYNVGETAQAELWIQRGGLKDASGKVQFVVDPLLLDSLNQEDKTNYELLPENCYEMTNTEFTVDKNELCGYITYHPEKILALSAYNETKYVLPLRLISNDLAINPARNTSFLAFTILEPIVHISNAGVYNINPDLTSTMDIQIGVPFTNKWDILCNLTEDLSLIDEYNQINKVNFTLLPENAYTAPESVTLQEGVSQITASYQLKNNLVPGNYILPIKIGSITASQGGVPNNSLVIDEESNVLFCIVKEGNKINKSGWEVIECSSEHAGNEATYMIDDNESTYWHCKFKNEAGSSVPPFHFIIDMKKEITIAQIDLLNRGDGAANNIKWVEFYASNNNSEWDKIGAGDFNDEGTRATFRYYVKSTKARYLKLIIPEGYGNNCPPAAIRELTVYGLEGNN
# Tests used:
# Assay in all cases: glycan array binding signal (z-score within array); higher = stronger binding
# Conditions in all cases: glycan notation: IUPAC condensed, linker removed
# Fuc(a1-2)Gal(b1-3)GalNAc = molecular target: Fuc(a1-2)Gal(b1-3)GalNAc
# Summary of the method: (§1)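 From the Consortium for Functional Glycomics database, 3228 arrays were curated, keeping only those whose protein sequence was available. Binding is given as a within-array Z-score averaged across arrays sharing a protein sequence and across linkers. Negative Z-scores can be read as non-binding.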
# [1] = molecular target: Fuc(a1-2)Gal(b1-3)GlcNAc(b1-3)[Fuc(a1-2)Gal(b1-3)GlcNAc(b1-6)]GalNAc
# Summary of the method: as §1
# [2] = molecular target: Fuc(a1-2)Gal(b1-3)[Fuc(a1-4)]GlcNAc(b1-2)Man(a1-3)[Fuc(a1-2)Gal(b1-3)[Fuc(a1-4)]GlcNAc(b1-2)Man(a1-3)]Man(b1-4)GlcNAc(b1-4)GlcNAc
# Summary of the method: as §1
# Fuc(a1-2)Gal(b1-4)Glc = molecular target: Fuc(a1-2)Gal(b1-4)Glc
# Summary of the method: as §1
# [3] = molecular target: Fuc(a1-2)Gal(b1-4)GlcNAc(b1-2)Man(a1-3)[Fuc(a1-2)Gal(b1-4)GlcNAc(b1-2)Man(a1-6)]Man(b1-4)GlcNAc(b1-4)GlcNAc
# Summary of the method: as §1
# [4] = molecular target: Fuc(a1-2)Gal(b1-4)GlcNAc(b1-2)[Fuc(a1-2)Gal(b1-4)GlcNAc(b1-4)]Man(a1-3)[Fuc(a1-2)Gal(b1-4)GlcNAc(b1-2)Man(a1-6)]Man(b1-4)GlcNAc(b1-4)GlcNAc
# Summary of the method: as §1
# [5] = molecular target: Fuc(a1-2)Gal(b1-4)GlcNAc(b1-3)[Fuc(a1-3)[Gal(b1-4)]GlcNAc(b1-6)]Gal(b1-4)Glc
# Summary of the method: as §1
# [6] = molecular target: Fuc(a1-2)Gal(b1-4)[Fuc(a1-3)]GlcNAc(b1-2)[Fuc(a1-2)Gal(b1-4)[Fuc(a1-3)]GlcNAc(b1-4)]Man(a1-3)[Fuc(a1-2)Gal(b1-4)[Fuc(a1-3)]GlcNAc(b1-2)Man(a1-6)]Man(b1-4)GlcNAc(b1-4)GlcNAc
# Summary of the method: as §1
# Fuc(a1-2)Gal6S(b1-4)Glc = molecular target: Fuc(a1-2)Gal6S(b1-4)Glc
# Summary of the method: as §1
# [7] = molecular target: Fuc(a1-2)[Gal(a1-3)]Gal(b1-3)GlcNAc(b1-2)Man(a1-3)[Fuc(a1-2)[Gal(a1-3)]Gal(b1-3)GlcNAc(b1-2)Man(a1-6)]Man(b1-4)GlcNAc(b1-4)GlcNAc
# Summary of the method: as §1
# [8] = molecular target: Gal(a1-3)[Gal(a1-4)]Gal(b1-4)GlcNAc
# Summary of the method: as §1
# [9] = molecular target: Gal(a1-4)Gal(b1-4)GlcNAc(b1-3)Gal(b1-4)Glc
# Summary of the method: as §1
# [10] = molecular target: Gal(b1-3)GlcNAc(b1-2)Man(a1-3)[Gal(b1-3)GlcNAc(b1-2)Man(a1-6)]Man(b1-4)GlcNAc(b1-4)GlcNAc
# Summary of the method: as §1
# [11] = molecular target: Gal(b1-3)GlcNAc(b1-2)Man(a1-3)[Gal(b1-3)GlcNAc(b1-2)Man(a1-6)]Man(b1-4)GlcNAc(b1-4)[Fuc(a1-6)]GlcNAc
# Summary of the method: as §1
# [12] = molecular target: Gal(b1-3)GlcNAc(b1-2)[Gal(b1-3)GlcNAc(b1-6)]Man(a1-6)[Gal(b1-3)GlcNAc(b1-2)Man(a1-3)]Man(b1-4)GlcNAc(b1-4)GlcNAc
# Summary of the method: as §1
# [13] = molecular target: Gal(b1-3)GlcNAc(b1-3)Gal(b1-4)[Fuc(a1-3)]GlcNAc
# Summary of the method: as §1
# [14] = molecular target: Gal(b1-4)GlcNAc(b1-2)Man(a1-3)[GlcNAc(b1-4)][Gal(b1-4)GlcNAc(b1-2)Man(a1-6)]Man(b1-4)GlcNAc(b1-4)GlcNAc
# Summary of the method: as §1
# [15] = molecular target: Gal(b1-4)GlcNAc(b1-2)Man(a1-6)Man(b1-4)GlcNAc(b1-4)GlcNAc
# Summary of the method: as §1
# [16] = molecular target: Gal(b1-4)GlcNAc(b1-3)Gal(b1-4)GlcNAc(b1-3)Gal(b1-4)GlcNAc(b1-3)Gal(b1-4)GlcNAc(b1-2)Man(a1-3)[Gal(b1-4)GlcNAc(b1-3)Gal(b1-4)GlcNAc(b1-3)Gal(b1-4)GlcNAc(b1-3)Gal(b1-4)GlcNAc(b1-2)Man(a1-6)]Man(b1-4)GlcNAc(b1-4)[Fuc(a1-6)]GlcNAc
# Summary of the method: as §1
# [17] = molecular target: Gal(b1-4)GlcNAc(b1-3)Gal(b1-4)GlcNAc(b1-6)[Gal(b1-3)]GalNAc
# Summary of the method: as §1
# Gal(b1-6)Gal = molecular target: Gal(b1-6)Gal
# Summary of the method: as §1
# Gal3S6S(b1-4)GlcNAc = molecular target: Gal3S6S(b1-4)GlcNAc
# Summary of the method: as §1
# Gal3S6S(b1-4)GlcNAc6S = molecular target: Gal3S6S(b1-4)GlcNAc6S
# Summary of the method: as §1
# Gal6S(b1-3)GlcNAc = molecular target: Gal6S(b1-3)GlcNAc
# Summary of the method: as §1
# Gal6S(b1-3)GlcNAc6S = molecular target: Gal6S(b1-3)GlcNAc6S
# Summary of the method: as §1
# Gal6S(b1-4)Glc = molecular target: Gal6S(b1-4)Glc
# Summary of the method: as §1
# Gal6S(b1-4)Glc6S = molecular target: Gal6S(b1-4)Glc6S
# Summary of the method: as §1
# Gal6S(b1-4)GlcNAc = molecular target: Gal6S(b1-4)GlcNAc
# Summary of the method: as §1
# Gal6S(b1-4)GlcNAc6S = molecular target: Gal6S(b1-4)GlcNAc6S
# Summary of the method: as §1
# [18] = molecular target: GalNAc(a1-3)GalNAc(b1-3)Gal(a1-4)Gal(b1-4)GlcNAc
# Summary of the method: as §1
# GalNAc(b1-4)Gal(b1-4)Glc = molecular target: GalNAc(b1-4)Gal(b1-4)Glc
# Summary of the method: as §1
# GalNAc6S(b1-4)GlcNAc = molecular target: GalNAc6S(b1-4)GlcNAc
# Summary of the method: as §1
# Glc(b1-4)Glc = molecular target: Glc(b1-4)Glc
# Summary of the method: as §1
# [19] = molecular target: GlcA3S(b1-3)Gal(b1-4)GlcNAc(b1-2)Man
# Summary of the method: as §1
# [20] = molecular target: GlcA3S(b1-3)Gal(b1-4)GlcNAc(b1-3)Gal(b1-4)Glc
# Summary of the method: as §1
# [21] = molecular target: GlcNAc(a1-3)Gal(b1-4)GlcNAc
# Summary of the method: as §1
# [22] = molecular target: GlcNAc(a1-6)Gal(b1-4)GlcNAc
# Summary of the method: as §1
# [23] = molecular target: GlcNAc(b1-3)Gal(b1-4)GlcNAc(b1-3)Gal(b1-4)GlcNAc(b1-2)Man(a1-3)[GlcNAc(b1-3)Gal(b1-4)GlcNAc(b1-3)Gal(b1-4)GlcNAc(b1-2)Man(a1-6)]Man(b1-4)GlcNAc(b1-4)[Fuc(a1-6)]GlcNAc
# Summary of the method: as §1
# [24] = molecular target: GlcNAc(b1-4)Gal(b1-4)GlcNAc
# Summary of the method: as §1
# [25] = molecular target: Neu5Ac(a2-3)Gal(b1-4)GlcNAc(b1-2)Man(a1-3)[Neu5Ac(a2-3)Gal(b1-4)GlcNAc(b1-2)Man(a1-6)]Man(b1-4)GlcNAc(b1-4)[Fuc(a1-6)]GlcNAc
# Summary of the method: as §1
# [26] = molecular target: Neu5Ac(a2-3)Gal(b1-4)GlcNAc(b1-3)Gal(b1-4)GlcNAc(b1-3)Gal(b1-4)GlcNAc
# Summary of the method: as §1
# [27] = molecular target: Neu5Ac(a2-3)Gal(b1-4)GlcNAc(b1-3)Gal(b1-4)GlcNAc(b1-3)Gal(b1-4)GlcNAc(b1-2)Man(a1-3)[Neu5Ac(a2-3)Gal(b1-4)GlcNAc(b1-3)Gal(b1-4)GlcNAc(b1-3)Gal(b1-4)GlcNAc(b1-2)Man(a1-6)]GalNAc
# Summary of the method: as §1
# [28] = molecular target: Neu5Ac(a2-3)Gal(b1-4)GlcNAc(b1-3)Gal(b1-4)GlcNAc(b1-3)[Neu5Ac(a2-3)Gal(b1-4)GlcNAc(b1-3)Gal(b1-4)GlcNAc(b1-6)]GalNAc
# Summary of the method: as §1
# [29] = molecular target: Neu5Ac(a2-3)Gal(b1-4)[Fuc(a1-3)]GlcNAc(b1-3)Gal(b1-4)GlcNAc
# Summary of the method: as §1
# [30] = molecular target: Neu5Ac(a2-3)Gal6S(b1-4)GlcNAc
# Summary of the method: as §1
# [31] = molecular target: Neu5Ac(a2-6)Gal(b1-4)GlcNAc(b1-2)Man(a1-3)Man(b1-4)GlcNAc(b1-4)GlcNAc
# Summary of the method: as §1
# [32] = molecular target: Neu5Ac(a2-6)Gal(b1-4)GlcNAc(b1-2)Man(a1-6)[Gal(b1-4)GlcNAc(b1-2)Man(a1-3)]Man(b1-4)GlcNAc(b1-4)GlcNAc
# Summary of the method: as §1
# [33] = molecular target: Neu5Ac(a2-6)Gal(b1-4)GlcNAc(b1-6)[Gal(b1-3)]GalNAc
# Summary of the method: as §1
# [34] = molecular target: Neu5Ac(a2-6)GlcNAc(b1-4)GlcNAc
# Summary of the method: as §1
# [35] = molecular target: Neu5Gc(a2-8)Neu5Gc(a2-6)Gal(b1-4)GlcNAc
# Summary of the method: as §1
binder,measurement,setting,value
B1,glycan array binding signal (z-score),Fuc(a1-2)Gal(b1-3)GalNAc,-0.247
same,glycan array binding signal (z-score),[1],-0.101
same,glycan array binding signal (z-score),[2],-0.423
same,glycan array binding signal (z-score),Fuc(a1-2)Gal(b1-4)Glc,-0.176
same,glycan array binding signal (z-score),[3],0.384
same,glycan array binding signal (z-score),[4],-0.079
same,glycan array binding signal (z-score),[5],0.069
same,glycan array binding signal (z-score),[6],-0.407
same,glycan array binding signal (z-score),Fuc(a1-2)Gal6S(b1-4)Glc,-0.234
same,glycan array binding signal (z-score),[7],-0.305
same,glycan array binding signal (z-score),[8],2.7
same,glycan array binding signal (z-score),[9],-0.018
same,glycan array binding signal (z-score),[10],0.242
same,glycan array binding signal (z-score),[11],3.4
same,glycan array binding signal (z-score),[12],-0.163
same,glycan array binding signal (z-score),[13],0.028
same,glycan array binding signal (z-score),[14],-0.238
same,glycan array binding signal (z-score),[15],-0.133
same,glycan array binding signal (z-score),[16],0.486
same,glycan array binding signal (z-score),[17],-0.308
same,glycan array binding signal (z-score),Gal(b1-6)Gal,-0.188
same,glycan array binding signal (z-score),Gal3S6S(b1-4)GlcNAc,6.47
same,glycan array binding signal (z-score),Gal3S6S(b1-4)GlcNAc6S,6.71
same,glycan array binding signal (z-score),Gal6S(b1-3)GlcNAc,7.3
same,glycan array binding signal (z-score),Gal6S(b1-3)GlcNAc6S,6.28
same,glycan array binding signal (z-score),Gal6S(b1-4)Glc,3.68
same,glycan array binding signal (z-score),Gal6S(b1-4)Glc6S,12.7
same,glycan array binding signal (z-score),Gal6S(b1-4)GlcNAc,4.8
same,glycan array binding signal (z-score),Gal6S(b1-4)GlcNAc6S,8.87
same,glycan array binding signal (z-score),[18],-0.175
same,glycan array binding signal (z-score),GalNAc(b1-4)Gal(b1-4)Glc,0
same,glycan array binding signal (z-score),GalNAc6S(b1-4)GlcNAc,5.49
same,glycan array binding signal (z-score),Glc(b1-4)Glc,-0.32
same,glycan array binding signal (z-score),[19],-0.266
same,glycan array binding signal (z-score),[20],-0.082
same,glycan array binding signal (z-score),[21],-0.214
same,glycan array binding signal (z-score),[22],-0.052
same,glycan array binding signal (z-score),[23],0.103
same,glycan array binding signal (z-score),[24],-0.193
same,glycan array binding signal (z-score),[25],-0.407
same,glycan array binding signal (z-score),[26],0.067
same,glycan array binding signal (z-score),[27],-0.089
same,glycan array binding signal (z-score),[28],-0.336
same,glycan array binding signal (z-score),[29],-0.205
same,glycan array binding signal (z-score),[30],-0.129
same,glycan array binding signal (z-score),[31],-0.287
same,glycan array binding signal (z-score),[32],-0.298
same,glycan array binding signal (z-score),[33],1.86
same,glycan array binding signal (z-score),[34],0.027
same,glycan array binding signal (z-score),[35],-0.262
